Records with an inconclusive call do not appear. Active and inactive are the calls of the source. Unless noted, calls follow the shape of the dose curve; as a rule, active = well fitted curve in the direction sought with a large enough effect in the repeat runs; inconclusive = weak or mixed curves; inactive = no such curve, though single readings can be large; an effect the other way counts as inactive or inconclusive.
What was measured:
[1] = target: Luciferin 4-monooxygenase (Photinus pyralis) (UniProt P08659); test: qHTS assay to identify small molecule inhibitors of firefly luciferase (AID 1224835); also: nearly all actives have a fitted effect of over 25% in size
How it was run: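 Biochemical qHTS: compounds run as interplate titrations against purified firefly enzyme, with D-luciferin and ATP each at its KM concentration. Light output recorded by CCD imaging.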

[2] = qHTS assay to identify small molecule agonists of the constitutive androstane receptor (CAR) signaling pathway - cell viability counter screen (AID 1224836); also: nearly all actives have a fitted effect of over 45% in size
How it was run: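 Compound titrations (15 concentrations) went onto HepG2-CYP2B6-hCAR cells 4 h after seeding, alongside PK11195 at a final 0.75 uM; a 23 h, 37 C/5% CO2 incubation preceded CellTiter-Fluor viability measurement.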

[3] = qHTS assay to identify small molecule antagonists of the constitutive androstane receptor (CAR) signaling pathway - cell viability counter screen (AID 1224837); also: nearly all actives have a fitted effect of over 45% in size
How it was run: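 CITCO at 50 nM final was added alongside compounds (15 concentrations) to double-stable hCAR/CYP2B6-2.2kb HepG2 cells. Following 23 hr at 37 C, cell viability was quantified by CellTiter-Fluor fluorescence intensity.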

[4] = target: Nuclear receptor subfamily 1 group I member 3 (Homo sapiens) (UniProt Q14994); test: qHTS assay to identify small molecule antagonists of the constitutive androstane receptor (CAR) signaling pathway (AID 1224838); also: nearly all actives have a fitted effect of over 40% in size
How it was run: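 Inhibition of CITCO-driven (50 nM final) CYP2B6 reporter expression is measured in HepG2 cells stably carrying hCAR. Fifteen compound concentrations are applied for 24 h at 37 C, followed by luciferase luminescence.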

[5] = qHTS assay to identify small molecule antagonists of the estrogen related receptor signaling pathway with the pleiotropic PPARgamma coactivator (PGC) from Tox21 10K library - cell viability counter screen (AID 1224840; active = well fitted cell-killing curve with a large enough effect in the repeat runs, not every such curve was filed as active; also: nearly all actives have a fitted effect of over 40% in size)
How it was run: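 Readout: fluorescence intensity from CellTiter-Fluor after 30 min at 37 C/5% CO2. Preceded by 17.5 h treatment of PGC/ERR cells with DMSO-dissolved compounds, added 6 h post-seeding.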

[6] = qHTS assay to identify small molecule agonists of the hypoxia (HIF-1) signaling pathway - cell viability counter screen (AID 1224844; calls by dose curve; also: nearly all actives have a fitted effect of over 50% in size)
How it was run: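 In this counter screen, HRE-bla ME-180 cell viability after 17 hrs of compound exposure at 37C was read by CellTiter-Glo luminescence, multiplexed with the beta-lactamase reporter measurement.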

[7] = qHTS assay to identify small molecule agonists of H2AX (AID 1224845; active = well fitted activation curve with a large enough effect in the signal ratio in the repeat runs, not every such curve was filed as active; the % refers to the signal ratio)
How it was run: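 Wild-type CHO-K1 cells, plated overnight, exposed 3hr at 37C to 15 concentrations (0.76% DMSO final). Lysed, then HTRF anti-pH2AX (S139) cryptate and anti-H2AX-d2 antibodies, 24 hr room temperature; 665/620 nm emission read.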

[8] = qHTS assay to identify small molecule agonists of the hypoxia (HIF-1) signaling pathway (AID 1224846; active = well fitted activation curve with a large enough effect in the signal ratio in the repeat runs, not every such curve was filed as active; the % refers to the signal ratio)
How it was run: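 ME-180 HRE-bla reporter cells; compounds in DMSO, 17 h at 37C; read-out beta-lactamase via CCF4-AM FRET.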

[9] = qHTS RealTime-Glo MT Cell Viability Assay in HepG2 cells - 24 hour (AID 1224867); also: nearly all actives have a fitted effect of over 50% in size
How it was run: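 Viability was tracked continuously by NanoLuc luminescence from prosubstrate reduced by living HepG2 cells, at successive time points over 40 h of compound exposure. Cells with reagent were preincubated 5 h at 37 °C before compound addition.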

[10] = qHTS RealTime-Glo MT Cell Viability Assay in HEK293 cells - 32 hour (AID 1224868); also: top concentration of the series differs between compounds; nearly all actives have a fitted effect of over 50% in size
How it was run: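 Viability tracked continuously by luminescence as live cells reduce a prosubstrate for NanoLuc; HEK293 cells preincubated 5 h, compound-treated at 37 C, and read at 0, 8, 16, 24, 32 and 40 h.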

[11] = A CellTox Green Cytotoxicity Assay to monitor cytotoxicity in HEK293 cells - 0 hour (AID 1224869); also: nearly all actives have a fitted effect of over 50% in size
How it was run: (§1)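 Real-time, in one plate: 600 HEK293 cells/well with dead-cell DNA dye, pinned compound after 5 h, 37 C incubation over 40 h; viable cells give no appreciable fluorescence.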

[12] = qHTS RealTime-Glo MT Cell Viability Assay in HepG2 cells - 40 hour (AID 1224870); also: nearly all actives have a fitted effect of over 50% in size
How it was run: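 HepG2 cells (600/well) mixed with RealTime-Glo MT reagent, settled 5 h at 37 C/5% CO2 before compound addition. Nonlytic NanoLuc luminescence from viable-cell prosubstrate reduction read repeatedly during 40 h treatment at 37 C.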

[13] = A CellTox Green Cytotoxicity Assay to monitor cytotoxicity in HEK293 cells - 40 hour (AID 1224871); also: nearly all actives have a fitted effect of over 45% in size
How it was run: as §1

[14] = qHTS assay to identify small molecule agonists of the estrogen related receptor signaling pathway with the pleiotropic PPARgamma coactivator (PGC) from Tox21 10K library (AID 1224842); also: nearly all actives have a fitted effect of over 15% in size
How it was run: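 PGC/ERR reporter cell line, 2,000 cells per well, incubated 6 h at 37 C before 23 nL compound in DMSO was added. After 18 h at 37 C, One-Glo luminescence read following 30 min at room temperature.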

[15] = qHTS assay to identify small molecule agonists of the estrogen related receptor (ERR) signaling pathway from Tox21 library (AID 1224849; calls by dose curve; also: nearly all actives have a fitted effect of over 15% in size); settings: ERR reporter cell line, ONE-Glo luciferase, 18 h
How it was run: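 Luciferase activity in ERR pathway reporter cells served as the agonist readout; exposure lasted 18 h at 37 C, with ONE-Glo detection after 30 min at room temperature.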

[16] = qHTS assay to identify small molecule antagonists of the estrogen related receptor signaling pathway with the pleiotropic PPARgamma coactivator (PGC) from Tox21 10K library (AID 1224841; call rule not given here)
How it was run: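 One-Glo luminescence, measured after half an hour at room temperature, quantified reporter output of PGC/ERR cells. These had been plated at 2,000 per well, incubated 6 h, dosed with compounds in DMSO, then kept 18 h at 37 C.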

[17] = target: Thyrotropin receptor (Homo sapiens) (UniProt P16473); test: qHTS assay to identify small molecule agonists of the thyroid stimulating hormone receptor (TSHR) signaling pathway (AID 1224843; calls by dose curve; also: nearly all actives have a fitted effect of over 45% in size)
How it was run: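 HEK293/TSHR, 800 cells/well; cpd 30 min RT; add cAMP-d2 + anti-cAMP-cryptate, 1 h RT; fluorescence read on plate reader. 15-pt titration, n=3.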

[18] = qHTS assay to identify small molecule agonists of H2AX - cell viability counter screen (AID 1224847; calls by dose curve; also: top concentration of the series differs between compounds; nearly all actives have a fitted effect of over 30% in size)
How it was run: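 Read-out: CellTiter-Glo luminescence, 30 min RT. Cells: wild-type CHO-K1, 1000/well, 10% FBS, plated overnight at 37C. Treatment: 15 concentrations, 3 hr, 37C, 0.76% DMSO.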

[19] = qHTS assay to identify small molecule antagonists of the estrogen related receptor (ERR) signaling pathway from Tox21 library (AID 1224848); also: nearly all actives have a fitted effect of over 50% in size
How it was run: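 Compounds dissolved in DMSO are pin-transferred onto ERR reporter cells (2,000 per well) that have settled for 6 h at 37 C. Plates then incubate 18 h at 37 C before ONE-Glo luciferase reagent and a luminescence read 30 min later.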
% is scaled to controls: 0 for no effect and ±100 for the full control effect.

Sequence of Luciferin 4-monooxygenase (Photinus pyralis) (P08659 whole entry, looked up): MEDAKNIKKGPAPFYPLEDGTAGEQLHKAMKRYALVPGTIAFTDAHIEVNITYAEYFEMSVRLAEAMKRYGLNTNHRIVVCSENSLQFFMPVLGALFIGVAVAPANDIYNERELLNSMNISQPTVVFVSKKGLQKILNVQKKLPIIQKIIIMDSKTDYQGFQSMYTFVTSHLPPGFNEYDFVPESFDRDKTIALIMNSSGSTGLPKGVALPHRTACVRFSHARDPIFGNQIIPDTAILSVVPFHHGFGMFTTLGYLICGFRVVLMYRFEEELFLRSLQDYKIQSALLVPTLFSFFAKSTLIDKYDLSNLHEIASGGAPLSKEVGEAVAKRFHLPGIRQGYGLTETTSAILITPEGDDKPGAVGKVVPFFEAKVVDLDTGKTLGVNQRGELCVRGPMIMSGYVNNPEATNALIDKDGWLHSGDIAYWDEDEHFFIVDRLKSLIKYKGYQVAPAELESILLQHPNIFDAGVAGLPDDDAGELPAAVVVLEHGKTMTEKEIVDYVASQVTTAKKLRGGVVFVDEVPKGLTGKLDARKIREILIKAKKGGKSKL
Sequence of Thyrotropin receptor (Homo sapiens) (P16473 whole entry, looked up): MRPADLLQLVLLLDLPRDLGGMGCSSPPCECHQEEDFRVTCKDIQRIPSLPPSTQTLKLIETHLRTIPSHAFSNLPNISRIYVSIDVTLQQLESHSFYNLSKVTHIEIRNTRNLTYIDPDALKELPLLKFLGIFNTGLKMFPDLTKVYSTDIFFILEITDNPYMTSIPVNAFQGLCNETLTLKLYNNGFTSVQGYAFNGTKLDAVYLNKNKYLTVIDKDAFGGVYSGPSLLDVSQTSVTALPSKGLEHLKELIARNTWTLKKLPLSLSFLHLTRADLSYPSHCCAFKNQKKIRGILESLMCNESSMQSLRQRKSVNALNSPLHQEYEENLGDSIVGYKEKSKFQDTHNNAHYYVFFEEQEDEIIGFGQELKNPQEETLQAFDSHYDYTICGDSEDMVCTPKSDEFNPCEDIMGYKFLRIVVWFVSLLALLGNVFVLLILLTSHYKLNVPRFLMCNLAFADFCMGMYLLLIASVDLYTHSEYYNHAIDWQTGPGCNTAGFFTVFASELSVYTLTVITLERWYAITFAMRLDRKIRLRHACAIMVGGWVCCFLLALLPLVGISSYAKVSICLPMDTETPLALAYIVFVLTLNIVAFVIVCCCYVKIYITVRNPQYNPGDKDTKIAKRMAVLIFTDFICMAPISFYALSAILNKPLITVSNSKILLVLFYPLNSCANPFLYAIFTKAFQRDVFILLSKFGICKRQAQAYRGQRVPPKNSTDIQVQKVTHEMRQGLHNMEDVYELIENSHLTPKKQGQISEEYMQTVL
Sequence of Nuclear receptor subfamily 1 group I member 3 (Homo sapiens) (Q14994 whole entry, looked up): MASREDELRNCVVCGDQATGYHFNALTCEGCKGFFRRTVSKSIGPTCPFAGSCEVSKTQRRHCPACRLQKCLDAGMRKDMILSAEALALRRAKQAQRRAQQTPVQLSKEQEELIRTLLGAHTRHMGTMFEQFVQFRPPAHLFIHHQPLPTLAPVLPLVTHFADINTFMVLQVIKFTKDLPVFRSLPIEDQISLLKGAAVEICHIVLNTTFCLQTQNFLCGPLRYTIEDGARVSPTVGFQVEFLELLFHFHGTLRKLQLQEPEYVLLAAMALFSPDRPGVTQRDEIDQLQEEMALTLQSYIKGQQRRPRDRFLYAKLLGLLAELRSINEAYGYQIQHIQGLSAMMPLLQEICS

CCCCNS(=O)(=O)c1ccc(C)cc1
inactive: Potency [1] | Potency [2] | Potency [3] | Potency [4] | Potency [5] | Potency [6] | Potency [7] | Potency [8] | Potency [9] | Potency [10] | Potency [11] | Potency [12] | Potency [13]

Cc1cc(C(C#N)c2ccc(Cl)cc2)c(Cl)cc1NC(=O)c1cc(I)cc(I)c1O (stereo not given)
inactive: Potency [1] | Potency [2] | Potency [3] | Potency [5] | Potency [14] | Potency [6] | Potency [7] | activity change, positive = activation ([15]; at 42.5 µM (top of the series)) -52.3% | Potency [9] | Potency [10] | Potency [11] | Potency [12] | Potency [13]

COC(=O)c1ccccc1C
inactive: Potency [1] | Potency [2] | Potency [3] | Potency [5] | Potency [16] | Potency [14] | Potency [17] | Potency [6] | Potency [7] | Potency [8] | Potency [18] | Potency [19] | activity change, positive = activation ([15]; at 92.4 µM (top of the series)) 3.57% | Potency [9] | Potency [10] | Potency [11] | Potency [12] | Potency [13]

CN1CCN2c3ccccc3Cc3ccccc3C2C1 (stereo not given)
inactive: Potency [1] | Potency [2] | Potency [3] | Potency [5] | Potency [16] | Potency [14] | Potency [17] | Potency [7] | Potency [18] | activity change, positive = activation ([15]; at 42.5 µM (top of the series)) -10.4% | Potency [10] | Potency [12]

Cc1c(C)c2c(c(C)c1OC(=O)c1cccnc1)CC[C@@](C)(CCC[C@H](C)CCC[C@H](C)CCCC(C)C)O2
inactive: Potency [1] | Potency [2] | Potency [3] | Potency [5] | Potency [16] | Potency [14] | Potency [17] | Potency [6] | Potency [7] | Potency [8] | Potency [18] | Potency [19] | activity change, positive = activation ([15]; at 42.5 µM (top of the series)) 3.86% | Potency [9] | Potency [10] | Potency [11] | Potency [12] | Potency [13]

Nc1nc2c(ncn2COCCO)c(=O)[nH]1
inactive: Potency [1] | Potency [2] | Potency [3] | Potency [5] | Potency [16] | Potency [14] | Potency [17] | Potency [6] | Potency [8] | Potency [19] | activity change, positive = activation ([15]; at 42.5 µM (top of the series)) -1.87% | Potency [9] | Potency [10] | Potency [11] | Potency [12] | Potency [13]
